Screening results (PubChem BioAssay)
F508del corr: F508del CFTR correction, initial screen, CFBE line, single point; CFBE cells, YFP halide quenching; stimulated with forskolin plus potentiator P3; % fluorescence drop versus neutral controls; activity (quench increase), % at 7.58 µM; 350,000 tested, 0.36% active;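 active means mean added fluorescence quench of at least 8% versus neutral control, with both replicates also reaching 8%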;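 further: cells transiently co-express mutant CFTR-F508del with the halide-sensitive YFP; corrector assay measuring rescue of mutant channel to the surface after 24 h compound exposure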
SKN-1 block: suppressors of acrylamide-induced Pgst-4::GFP reporter in worms, primary screen, SKN-1 inhibitor project, whole organism, uHTS, GFP/RFP fluorescence ratio, strain VP596 | C. elegans VP596 Pgst-4::GFP/RFP ratio, 24 h | inhibition, % at 21.8 µM | 360,000 tested, 0.49% active;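 active means interference check ratio from 0.5 to 1.5 plus GFP to RFP signal ratio inhibition reaching or exceeding a fixed threshold, cut at about 30% in these data, passing the limit was not always enough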
CendR NRP1 mod: modulators of CendR peptide binding to NRP-1, primary screen, biochemical, fluorescence polarization, uHTS; inhibition, % at 25 µM; AID 602438, 2012; Neuropilin-1 (Homo sapiens), O14786; 360,000 tested, 0.85% active; FAM-RPARPAR peptide binding to NRP-1;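 active means inhibition or corrected inhibition above about 18%, plus a signal ratio from 0.5 to 1.5, limit read from the data, passing the limit was not always enough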
ATG4B inhibitor: ATG4B protease inhibitors, primary screen, biochemical, fluorescence, uHTS | inhibition, % at 8.33 µM | ATG4B cleavage of LC3-PLA2, NBD-HPC fluorescence, 1 h | 340,000 tested, 0.51% active; in the data active means inhibition above about 40%
Target sequence (Q9Y4P1 whole entry, looked up): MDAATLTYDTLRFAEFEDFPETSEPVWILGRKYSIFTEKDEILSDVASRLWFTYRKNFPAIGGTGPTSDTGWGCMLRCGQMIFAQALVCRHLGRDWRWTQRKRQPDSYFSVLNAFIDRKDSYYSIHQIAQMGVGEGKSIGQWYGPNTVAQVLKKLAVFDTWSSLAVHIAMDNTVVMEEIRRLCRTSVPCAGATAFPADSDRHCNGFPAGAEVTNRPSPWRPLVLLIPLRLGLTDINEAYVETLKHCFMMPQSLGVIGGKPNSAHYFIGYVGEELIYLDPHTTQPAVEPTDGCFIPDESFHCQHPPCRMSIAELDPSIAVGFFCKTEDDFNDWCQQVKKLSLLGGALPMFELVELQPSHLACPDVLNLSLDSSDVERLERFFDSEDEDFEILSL
MPTP inh: mitochondrial permeability transition pore inhibitors, primary screen, biochemical, isolated mouse mitochondria, absorbance | inhibition, % at 10 µM | Ca2+ swelling absorbance, 30 min | 360,000 tested, 1.4% active;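 active means inhibition of 50% or more, scaled per plate between neutral and stimulator controls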;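 further: 0% = DMSO wells given calcium and 100% = 1 mM EGTA wells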
* marks the source's active call; other numbers are inactive results; / = no result given. In the library only some 2.7% were active in any assay of this set; here they are far more common.

SMILES | F508del corr | SKN-1 block | CendR NRP1 mod | ATG4B inhibitor | MPTP inh
O=C(CSc1nnc(-c2cccs2)n1Cc1ccccc1)NCc1ccc2c(c1)OCO2 | / | -14 | 24* | 11 | -1
COc1cc(Cl)ccc1OCc1cc(C(=O)NCC(C)c2ccccc2)no1 (stereo not drawn) | 0 | 6 | 2 | -2 | 3
CSc1ccccc1C(=O)NCCOc1cccc(C)c1 | -2 | 40* | 2 | -6 | 1
COC(=O)c1ccc(N/C=C\C(=O)c2ccc3c(c2)OCO3)cc1 | 4 | 11 | 22* | -11 | 1
Cc1ccc2oc(C(=O)N3CCCCCC3)c(C)c2c1 | 0 | -18 | 26* | 2 | 0
Oc1c(Br)cc(Br)cc1C=NCc1ccc(F)cc1 | -1 | 0 | -98 | 74* | -3
O=C(NC1CCCCC1)[C@@H]1[C@@H](CO)[C@@H]2Cn3c(cccc3=O)[C@@H]2N1CC1CCCC1 | 2 | / | / | / | /
CCN1CCN(C2=C(NS(=O)(=O)c3ccc(NC(C)=O)cc3)C(=O)c3ccccc3C2=O)CC1 | -1 | 17 | 16 | -2 | 0
COc1cccc(S(=O)(=O)N2CCCCN3[C@H](CO)[C@H](c4ccc(C5=CCCCC5)cc4)[C@@H]3C2)c1 | 1 | / | / | / | /
O=C(c1ccc(C#Cc2ccccc2)o1)N1CCN(c2ccccn2)CC1 | / | 8 | 40* | 7 | 1
CS(=O)(=O)N1CCN(c2ccccc2NC(=O)Cc2ccc(Cl)cc2)CC1 | / | -3 | 28* | -7 | 2
Cc1ccccc1OCC(=O)Nc1ccncc1 | 1 | 6 | 0 | -3 | 4
CC(=O)N1[C@@H]2c3ccc(-c4ccccc4)c(=O)n3C[C@H]1[C@H](CO)[C@H]2C(=O)NCC1CC1 | -2 | / | / | / | /
C[C@@H]1CN([C@H](C)CO)C(=O)c2cccc(NC(=O)Nc3ccc(F)cc3)c2O[C@@H]1CN(C)Cc1ccc(-c2ccccc2)cc1 | -2 | / | / | / | /
O=C(C1CC1)N1CC(=O)N2[C@@H](CO)[C@@H](c3ccc(Br)cc3)[C@@H]2C1 | 2 | / | / | / | /
O=C(CN1C(=O)NC2(CCCCCCC2)C1=O)Nc1ccc(Br)cc1 | 9.1* | -1 | -10 | -15 | 0
CCc1ccc(CNC(=O)C2CCCN(S(=O)(=O)N3CC(C)CC(C)C3)C2)cc1 (stereo not drawn) | -1 | -4 | 22* | -1 | 4
COc1ccc(/C=N/Nc2nc(Nc3ccccc3)nc(N3CCCCC3)n2)cc1OC | / | 37* | 5 | -19 | 1
CCOc1ccccc1N1CCN(C(=O)c2cc3ccccc3cc2OC)CC1 | 17* | 23 | 4 | -21 | -3
Cc1c(OCC(=O)NCCN2CCOCC2)ccc2c3c(c(=O)oc12)CCC3 | 11* | 23 | 4 | -6 | -1
O=C(Nc1nc(-c2ccccc2)cs1)c1cccs1 | / | 63* | 17 | 1 | -4
COCCCNC(=O)C[C@@H]1C[C@@]2(C(=O)OC)CC(C)(C)CC=C2N(Cc2cccc3ccccc23)C1=O | -1 | 19 | 24* | / | -1
Nc1cc(-c2ccccc2)nn1Cc1ccccc1 | 1 | 11 | 41* | -3 | -2
COc1ccccc1-c1ccc([C@@H]2[C@H](C#N)N[C@@H]2CO)cc1 | 1 | / | / | / | /
CC(C)(C)CC(=O)Nc1nnc(C(F)(F)F)s1 | / | -5 | 5 | 4 | -4
SMILES | F508del corr | SKN-1 block | CendR NRP1 mod | ATG4B inhibitor | MPTP inh
N#C[C@H]1[C@@H](c2ccccc2)[C@H](CO)N1C(=O)Cc1ccccn1 | 0 | / | / | / | /
O=C(Nc1ccccc1)c1nc[nH]c1C(=O)Nc1ccccc1F | 9.5* | 0 | -5 | / | 0
COC(=O)C[C@@H]1C[C@H]2c3cc(NC(=O)CC4CC4)ccc3O[C@H]2[C@H](CO)O1 | 0 | / | / | / | /
Cc1cc(NC(=O)COC(=O)c2ccc(C)c(C)c2)no1 | 1 | -3 | 26* | -8 | 0
CO[C@H](CN(C)C(=O)c1ccccc1F)[C@H](C)CN([C@H](C)CO)S(=O)(=O)c1ccc(Cl)cc1 | 3 | / | / | / | /
Cc1c(C(=O)N2CCCCC2)oc2ccc(Br)cc12 | -2 | 17 | -10 | 17 | 0
O=C(CN1C(=O)c2ccccc2C1=O)NCCc1c[nH]c2ccc(Cl)cc12 | / | 0 | -5 | -5 | 1
CO[C@H]1CN(C)C(=O)c2ccc(NC(=O)NC(C)C)cc2OC[C@H](C)N(S(C)(=O)=O)C[C@H]1C | -1 | / | / | / | /
COCCCNCCCCOc1ccc(OCc2ccccc2)cc1 | 1 | 3 | 5 | -1 | 3
CN(C)c1ccc(C=C2SC(=S)NC2=O)cc1 | -2 | 40* | 70 | 5 | 3
CCOc1cc(NC(=S)NC)c(OCC)cc1NC(=O)c1ccc(OC)cc1 | 2 | 1 | 21* | -8 | 1
O/N=C/c1cc(Br)ccc1OCc1ccc(F)cc1 | / | 20 | -12 | 23 | -3
Clc1nc(-c2ccccn2)nc2scc(-c3ccccc3)c12 | / | 9 | 30* | 8 | 1
O=C(C[C@H]1CC[C@@H]2[C@H](COC[C@H](O)CN2Cc2cc(F)cc(F)c2)O1)NCc1cccc(F)c1 | -5 | / | / | / | /
CC(=O)N1[C@H](CO)[C@@H](c2ccccc2)[C@@H]1CN(C(=O)c1cccc(F)c1)C(C)C | 2 | / | / | / | /
Cc1ccc(NC(=O)COc2ncnc3c(Cl)cc(Cl)cc23)cc1[N+](=O)[O-] | / | -2 | 25* | -2 | -1
CCC(=O)Nc1ccc2c(c1)C(=O)N(C)[C@H]1CC[C@H](CC(=O)Nc3cccc(OC)c3)O[C@H]1CO2 | -1 | / | / | / | /
NC(=O)C1CCN(C(=O)C2CCC(=O)N(CC3CCCCC3)C2)CC1 (stereo not drawn) | -2 | 3 | 18* | -8 | -2
COc1ccc(C2CC(c3ccccc3)=NN2C(=O)c2cccs2)cc1 (stereo not drawn) | / | 37* | 3 | 2 | 0
COc1ccc(C(=O)c2oc3ccc(OC)cc3c2N)cc1 | 7 | 44* | -13 | -6 | 0
COC(=O)c1ccc(CSCc2ccc(C(=O)OC)o2)o1 | 4 | 3 | 6 | 4 | 0
Brc1ccc(-n2cnc(-c3ccccc3)c2)cc1 | 0 | 40* | -11 | 0 | 4
CC(C)C#Cc1ccc2c(c1)O[C@@H](CN(C)Cc1cncnc1)[C@H](C)CN([C@@H](C)CO)S2(=O)=O | 2 | / | / | / | /
